These results are taken from PubChem BioAssay AID2533 (National Center for Advancing Translational Sciences (NCATS), 2010).

Structures are written as SMILES. “And” between values parts separate entries of the source, which are not always exact repeats. Equal entries are not always repeated. Inconclusive results are not listed. A number with no mark means an inactive call. The source made the active and inactive calls. Calls come from the whole dose curve; as a rule, active = well fitted activation curve with a large enough effect; inconclusive = small, poorly fitted or top-dose-only effect; inactive = flat fitted curve, though single readings scatter.
Potency is the fitted concentration of half-maximal effect.

Pyruvate kinase PKM (Homo sapiens), sequence (P14618 whole entry, looked up, canonical isoform): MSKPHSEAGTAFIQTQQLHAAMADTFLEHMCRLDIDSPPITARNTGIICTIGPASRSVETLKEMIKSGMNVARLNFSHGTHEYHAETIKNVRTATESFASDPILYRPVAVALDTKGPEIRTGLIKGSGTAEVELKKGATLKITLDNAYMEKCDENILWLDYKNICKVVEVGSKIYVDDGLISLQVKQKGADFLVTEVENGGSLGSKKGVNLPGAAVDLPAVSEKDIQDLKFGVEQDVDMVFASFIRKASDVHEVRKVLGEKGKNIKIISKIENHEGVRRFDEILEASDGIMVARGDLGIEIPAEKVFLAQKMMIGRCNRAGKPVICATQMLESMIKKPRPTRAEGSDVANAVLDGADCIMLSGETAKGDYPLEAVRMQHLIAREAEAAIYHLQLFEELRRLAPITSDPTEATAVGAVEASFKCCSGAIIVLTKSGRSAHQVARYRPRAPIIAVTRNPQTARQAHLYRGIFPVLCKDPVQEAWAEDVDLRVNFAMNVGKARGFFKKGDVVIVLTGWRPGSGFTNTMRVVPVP

The experiment addresses Pyruvate kinase PKM (Homo sapiens) (UniProt P14618). Kind of experiment: Confirmation Concentration-Response Assay for Activators of Human Muscle isoform 2 Pyruvate Kinase: for Probe SAR. For activity change, positive = activation: % of control where 0% means no effect. Note: nearly all actives have a fitted effect of over 60% in size. The settings on record: purified PKM2, ATP generation, Kinase-Glo luminescence; series mostly up to 57.5 µM; activity change, positive = activation: at the top concentration. The method in brief: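 Purified hPK-M2 at 0.1 nM final converted ADP (0.1 mM) and PEP (0.5 mM) to ATP over 1 hour at room temperature in imidazole buffer, pH 7.2. ATP formed was measured by Kinase-Glo luminescence, normalized to no-enzyme and uninhibited controls.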
(Kinase-Glo measures the ATP left after a reaction by luminescence.)
As for `Cc1ccc(NS(=O)(=O)c2ccc3c(c2)CCC(=O)N3)cc1F`, the Potency was 517 nM (active).
Turning to `COc1cc(F)c(S(=O)(=O)N2CCN(S(=O)(=O)c3cccc(N)c3)CC2)c(F)c1`, the Potency was 23.1 nM (active).
On to `O=C1c2ccccc2C(=O)N1c1cccc(O)c1`, for which the “activity change, positive = activation” value was 9.55%.
With `O=C1CCc2cc(S(=O)(=O)Nc3ccc(F)c(Cl)c3)ccc2N1`, the Potency is 291 nM (active).
For the compound `O=S1(=O)N=C(Oc2ccccc2F)c2ccccc21`, the “activity change, positive = activation” value was 12%.
Regarding `O=S1(=O)N=C(Oc2cccc(Br)c2)c2ccccc21`, the “activity change, positive = activation” value is -0.387%.
For `Cc1ccc(N2C(=O)c3ccccc3C2=O)c(C)c1`, the “activity change, positive = activation” value was 0.597%.
For `O=S(=O)(c1ccc2c(c1)OCCO2)N1CCN(S(=O)(=O)c2c(F)cccc2F)CC1`, the Potency was 517 nM (active) and 183 nM (active) and 291 nM (active).
For the compound `O=C1CCc2cc(S(=O)(=O)Nc3cccc(C(F)(F)F)c3)ccc2N1`, the Potency is 13000 nM (active).
In the case of `O=S1(=O)N=C(Sc2ccc3c(c2)OCCO3)c2ccccc21`, the “activity change, positive = activation” value is -17.2%.
Still for that read-out and setting: as for `Cc1ccc(Nc2c(-c3ccsc3)nc3cccc(C)n23)cc1`, the figure is 6.9%.
`COc1cc(F)c(S(=O)(=O)N2CCN(S(=O)(=O)c3ccc(N)cc3)CC2)c(F)c1`: the Potency was 130 nM (active).
For the compound `Cc1ccc(C)c(O)c1`, the “activity change, positive = activation” value is 1.47%.
Turning to `CC(=O)Nc1ccc(S(=O)(=O)N2CCN(S(=O)(=O)c3ccc4c(c3)OCCO4)CC2)cc1`, the Potency is 1630 nM (active).
With `O=C1CCc2cc(S(=O)(=O)Nc3ccccn3)ccc2N1`, the “activity change, positive = activation” value is 28.5%.
Still for that read-out and setting: for `COc1ccc(OC2=NS(=O)(=O)c3ccccc32)cc1` the value was 11.5%.
With `O=C1c2ccccc2C(=O)N1c1cccc(=O)[nH]1`, the “activity change, positive = activation” value was -0.118%.
